For three compounds, growth results are on record in PubChem BioAssay (NCI).

Where “and” joins values, the source holds several entries; their conditions need not be identical. Equal entries are not always repeated. This is part of a sample that, as a whole, favours compounds with a hit. Of some 83,000 tested, about 20% had one in any assay.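 In brief: 96-well plates, 48 h treatment, single concentration, percent growth endpoint.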 Calls of active or inactive are those of the source. How the source made its calls: active means growth percent below 10; inactive means the rest.

Test systems include NCI-H23 lung; NCI-H226 lung; HOP-62 NSCLC; NCI-H460 lung; NCI-H522 lung; A549/ATCC NSCLC; 786-0 renal; COLO 205 colon; HOP-92 NSCLC.
Common to all, as to experiment: NCI-60 one-dose screen, 48 h (100 = growth as untreated, 0 = no growth, -100 = all killed)
Conditions in all cases: 10 µM

Consider `CC/C(=C/c1ccc(OC)cc1OC)[N+](=O)[O-]`, for which the growth in the experiment on NCI-H23 lung is 59% (inactive); in the experiment with NCI-H226 lung it was 111% (inactive); in the experiment on HOP-62 NSCLC it was 74% (inactive); with NCI-H460 lung, 49.5% (inactive); with NCI-H522 lung it was -41.7% (active); in the experiment with A549/ATCC NSCLC it was 65.1% (inactive). The growth in the experiment with 786-0 renal was -53% (active); with COLO 205 colon, -40.7% (active).

With `CC(=O)[O][Hg][c]1c(C)c(C)cc(C)c1C`, the growth in the experiment with NCI-H23 lung is -45.3% (active); in the experiment on NCI-H226 lung, -5.8% (active); with HOP-62 NSCLC, -82.6% (active); with NCI-H460 lung it was -16.7% (active); in the experiment with NCI-H522 lung it was -96.4% (active); with A549/ATCC NSCLC, 91.5% (inactive). In addition, the growth in the experiment with 786-0 renal was 19% (inactive); in the experiment with COLO 205 colon, -9.36% (active).

For the compound `COc1cc(/C=C(/C)[N+](=O)[O-])ccc1O`, the growth was 61.1% (inactive) and 81.4% (inactive) in the experiment on NCI-H23 lung; 86.7% (inactive) and 91% (inactive) in the experiment with NCI-H226 lung; 55.6% (inactive) and 47.6% (inactive) with HOP-62 NSCLC; 43% (inactive) and 21.5% (inactive) with NCI-H460 lung; 41.3% (inactive) with HOP-92 NSCLC; -78.2% (active) and -84.9% (active) in the experiment on NCI-H522 lung. For the same compound, the growth in the experiment on A549/ATCC NSCLC was 57.4% (inactive) and 48.9% (inactive); with 786-0 renal, 50% (inactive) and -13.4% (active); in the experiment on COLO 205 colon, 60.8% (inactive) and 47.9% (inactive).
